{"source": "PubChem BioAssay", "note": "For some of these results: Measured potencies and affinities stand elsewhere."}
{"test": "polyglutamine-triggered caspase-3 activation inhibitors, cell-based (AID 1583)", "settings": "polyglutamine-induced caspase-3 activation, cell assay; stronger effect = higher value;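 tested at 10 µM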", "units": {"inhibition": "%"}}
{"smiles": "NC(Cn1ccc(=O)c(O)c1)C(=O)O", "note": "(centres undefined)", "inhibition": -4.48}
{"smiles": "N#Cc1ccc2c(c1)N(CCCN1CCC(O)CC1)c1ccccc1S2", "inhibition": -41.8}
{"smiles": "O=C(O)c1cc([N+](=O)[O-])ccc1NCCCc1ccccc1", "inhibition": 58.5}
{"smiles": "O=c1c(-c2ccc(O)cc2)coc2cc(O)ccc12", "inhibition": -30.4}
{"smiles": "CC(C)=CCc1c2c(c3occ(-c4ccc(O)c(O)c4)c(=O)c3c1O)C=CC(C)(C)O2", "inhibition": -8.52}
{"smiles": "NC(=O)c1cccc(N)c1", "inhibition": -48.2}
{"smiles": "CCN1CCCC1CNC(=O)c1cc(S(N)(=O)=O)ccc1OC", "note": "(centres undefined)", "inhibition": 17.6}
{"smiles": "COc1c(OC)c2occc2c2oc(=O)ccc12", "inhibition": -21}
{"smiles": "NC1(C(=O)O)CCCC1", "inhibition": 20.1}
{"smiles": "CON", "inhibition": -5.62}
{"smiles": "C=NC(C(=O)NC1C(=O)N2C1SC(C)(C)C2C(=O)O)c1ccccc1", "note": "(centres undefined)", "inhibition": 15.2}
{"smiles": "O=C1C=CC(=C(c2ccc(O)cc2)c2ccc(O)cc2)C=C1", "inhibition": 28.5}
{"smiles": "COc1cc(OC)c2ccc(=O)oc2c1", "inhibition": -1.21}
{"smiles": "O=C1c2ccc(O)c(O)c2C(=O)c2c(O)ccc(O)c21", "inhibition": -8.08}
{"smiles": "COc1cc(C)c2c(=O)cc(-c3ccccc3)oc2c1", "inhibition": 15.2}
{"smiles": "O=C(O)c1cc(=O)c2cccc(O)c2[nH]1", "inhibition": -21.7}
{"smiles": "C[C@]12CCC3c4ccc(OS(=O)(=O)O)cc4CCC3C1CC[C@H]2O", "note": "(some centres undefined)", "inhibition": 8.2}
{"smiles": "NC1=NCCN1CC(=O)O", "inhibition": 26.8}
{"smiles": "CC(=O)c1c(O)c(C)c(O)c2c1OC1=CC(=O)C(C(C)=O)C(=O)C12C", "note": "(centres undefined)", "inhibition": 59.1}
{"smiles": "CC(=O)N[C@@H]1[C@@H](O)[C@H](O)[C@@H](CO)O[C@H]1O", "inhibition": 0.38}
{"test": "suppressors of polyQ aggregation in yeast, 75Q-TubU reporter (AID 1593)", "settings": "Yeast 75Q polyglutamine aggregation reporter"}
{"smiles": "NC(Cn1ccc(=O)c(O)c1)C(=O)O", "note": "(centres undefined)", "score": 0.73}
{"smiles": "N#Cc1ccc2c(c1)N(CCCN1CCC(O)CC1)c1ccccc1S2", "score": 1.21}
{"smiles": "O=C(O)c1cc([N+](=O)[O-])ccc1NCCCc1ccccc1", "score": 0.73}
{"smiles": "O=c1c(-c2ccc(O)cc2)coc2cc(O)ccc12", "score": 1}
{"smiles": "CC(C)=CCc1c2c(c3occ(-c4ccc(O)c(O)c4)c(=O)c3c1O)C=CC(C)(C)O2", "score": -0.59}
{"smiles": "NC(=O)c1cccc(N)c1", "score": 1.17}
{"smiles": "CCN1CCCC1CNC(=O)c1cc(S(N)(=O)=O)ccc1OC", "note": "(centres undefined)", "score": 1.43}
{"smiles": "COc1c(OC)c2occc2c2oc(=O)ccc12", "score": 0.45}
{"smiles": "NC1(C(=O)O)CCCC1", "score": 1.21}
{"smiles": "CON", "score": 1.4}
{"smiles": "C=NC(C(=O)NC1C(=O)N2C1SC(C)(C)C2C(=O)O)c1ccccc1", "note": "(centres undefined)", "score": 0.85}
{"smiles": "O=C1C=CC(=C(c2ccc(O)cc2)c2ccc(O)cc2)C=C1", "score": 1.1}
{"smiles": "COc1cc(OC)c2ccc(=O)oc2c1", "score": 0.96}
{"smiles": "O=C1c2ccc(O)c(O)c2C(=O)c2c(O)ccc(O)c21", "score": 1.47}
{"smiles": "COc1cc(C)c2c(=O)cc(-c3ccccc3)oc2c1", "score": -1.86}
{"smiles": "O=C(O)c1cc(=O)c2cccc(O)c2[nH]1", "score": 0.98}
{"smiles": "C[C@]12CCC3c4ccc(OS(=O)(=O)O)cc4CCC3C1CC[C@H]2O", "note": "(some centres undefined)", "score": 1.49}
{"smiles": "NC1=NCCN1CC(=O)O", "score": 1.43}
{"smiles": "CC(=O)c1c(O)c(C)c(O)c2c1OC1=CC(=O)C(C(C)=O)C(=O)C12C", "note": "(centres undefined)", "score": 0.79}
{"smiles": "CC(=O)N[C@@H]1[C@@H](O)[C@H](O)[C@@H](CO)O[C@H]1O", "score": 1.2}
{"test": "rescue of polyQ-huntingtin neuronal dysfunction in worms, whole organism, C. elegans mechanosensory neurons, N-terminal huntingtin (AID 1599)", "settings": "touch response, stronger effect = higher value"}
{"smiles": "NC(Cn1ccc(=O)c(O)c1)C(=O)O", "note": "(centres undefined)", "rescue above control": -6.31}
{"smiles": "N#Cc1ccc2c(c1)N(CCCN1CCC(O)CC1)c1ccccc1S2", "rescue above control": 2.76}
{"smiles": "O=C(O)c1cc([N+](=O)[O-])ccc1NCCCc1ccccc1", "rescue above control": 1.37}
{"smiles": "O=c1c(-c2ccc(O)cc2)coc2cc(O)ccc12", "rescue above control": 2.42}
{"smiles": "CC(C)=CCc1c2c(c3occ(-c4ccc(O)c(O)c4)c(=O)c3c1O)C=CC(C)(C)O2", "rescue above control": -11.4}
{"smiles": "NC(=O)c1cccc(N)c1", "rescue above control": -8.42}
{"smiles": "CCN1CCCC1CNC(=O)c1cc(S(N)(=O)=O)ccc1OC", "note": "(centres undefined)", "rescue above control": 3.11}
{"smiles": "COc1c(OC)c2occc2c2oc(=O)ccc12", "rescue above control": 5.04}
{"smiles": "NC1(C(=O)O)CCCC1", "rescue above control": -10.9}
{"smiles": "CON", "rescue above control": -6.41}
{"smiles": "C=NC(C(=O)NC1C(=O)N2C1SC(C)(C)C2C(=O)O)c1ccccc1", "note": "(centres undefined)", "rescue above control": -2.5}
{"smiles": "O=C1C=CC(=C(c2ccc(O)cc2)c2ccc(O)cc2)C=C1", "rescue above control": -3.26}
{"smiles": "COc1cc(OC)c2ccc(=O)oc2c1", "rescue above control": 0.64}
{"smiles": "COc1cc(C)c2c(=O)cc(-c3ccccc3)oc2c1", "rescue above control": 16.3}
{"smiles": "O=C(O)c1cc(=O)c2cccc(O)c2[nH]1", "rescue above control": -4.01}
{"smiles": "C[C@]12CCC3c4ccc(OS(=O)(=O)O)cc4CCC3C1CC[C@H]2O", "note": "(some centres undefined)", "rescue above control": 11.3}
{"smiles": "NC1=NCCN1CC(=O)O", "rescue above control": 1.68}
{"smiles": "CC(=O)c1c(O)c(C)c(O)c2c1OC1=CC(=O)C(C(C)=O)C(=O)C12C", "note": "(centres undefined)", "rescue above control": 1.6}
{"smiles": "CC(=O)N[C@@H]1[C@@H](O)[C@H](O)[C@@H](CO)O[C@H]1O", "rescue above control": 2.33}
{"test": "inhibitors of mitochondrial cytochrome c release, biochemical, purified mitochondria (AID 1603);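 also: mouse liver mitochondria challenged with calcium chloride; signal normalized to the plate average as 100%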", "settings": "stronger effect = lower value"}
{"smiles": "NC(Cn1ccc(=O)c(O)c1)C(=O)O", "note": "(centres undefined)", "cytochrome c release ratio": 0.84}
{"smiles": "N#Cc1ccc2c(c1)N(CCCN1CCC(O)CC1)c1ccccc1S2", "cytochrome c release ratio": 0.74}
{"smiles": "O=C(O)c1cc([N+](=O)[O-])ccc1NCCCc1ccccc1", "cytochrome c release ratio": 0.78}
{"smiles": "O=c1c(-c2ccc(O)cc2)coc2cc(O)ccc12", "cytochrome c release ratio": 0.87}
{"smiles": "CC(C)=CCc1c2c(c3occ(-c4ccc(O)c(O)c4)c(=O)c3c1O)C=CC(C)(C)O2", "cytochrome c release ratio": 1.28}
{"smiles": "NC(=O)c1cccc(N)c1", "cytochrome c release ratio": 1.08}
{"smiles": "CCN1CCCC1CNC(=O)c1cc(S(N)(=O)=O)ccc1OC", "note": "(centres undefined)", "cytochrome c release ratio": 0.88}
{"smiles": "COc1c(OC)c2occc2c2oc(=O)ccc12", "cytochrome c release ratio": 1}
{"smiles": "NC1(C(=O)O)CCCC1", "cytochrome c release ratio": 4.67}
{"smiles": "CON", "cytochrome c release ratio": 0.58}
{"smiles": "C=NC(C(=O)NC1C(=O)N2C1SC(C)(C)C2C(=O)O)c1ccccc1", "note": "(centres undefined)", "cytochrome c release ratio": 0.48}
{"smiles": "O=C1C=CC(=C(c2ccc(O)cc2)c2ccc(O)cc2)C=C1", "cytochrome c release ratio": 1.26}
{"smiles": "COc1cc(OC)c2ccc(=O)oc2c1", "cytochrome c release ratio": 0.64}
{"smiles": "O=C1c2ccc(O)c(O)c2C(=O)c2c(O)ccc(O)c21", "cytochrome c release ratio": 0.18}
{"smiles": "COc1cc(C)c2c(=O)cc(-c3ccccc3)oc2c1", "cytochrome c release ratio": 1.19}
{"smiles": "O=C(O)c1cc(=O)c2cccc(O)c2[nH]1", "cytochrome c release ratio": 1.01}
{"smiles": "C[C@]12CCC3c4ccc(OS(=O)(=O)O)cc4CCC3C1CC[C@H]2O", "note": "(some centres undefined)", "cytochrome c release ratio": 0.9}
{"smiles": "NC1=NCCN1CC(=O)O", "cytochrome c release ratio": 1.01}
{"smiles": "CC(=O)c1c(O)c(C)c(O)c2c1OC1=CC(=O)C(C(C)=O)C(=O)C12C", "note": "(centres undefined)", "cytochrome c release ratio": 0.98}
{"smiles": "CC(=O)N[C@@H]1[C@@H](O)[C@H](O)[C@@H](CO)O[C@H]1O", "cytochrome c release ratio": 0.85}
